Test results from PubChem BioAssay (Tox21).
Inconclusive results are not listed. Active and inactive are the calls of the source. Unless noted, calls follow the shape of the dose curve; as a rule, active = well fitted curve in the direction sought with a large enough effect in the repeat runs; inconclusive = weak or mixed curves; inactive = no such curve, though single readings can be large; an effect the other way counts as inactive or inconclusive.

Experiments:
[1] = qHTS assay to identify small molecule antagonists of the estrogen related receptor (ERR) signaling pathway from Tox21 library - cell viability counter screen (AID 1224834); also: nearly all actives have a fitted effect of over 30% in size
Method in brief: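 Compounds in DMSO were pinned onto ERR cells that had been incubated for 6 h, and the plates were held at 37 C for 17.5 h. CellTiter-Fluor reagent was then added and fluorescence was measured after 30 min.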

[2] = target: Luciferin 4-monooxygenase (Photinus pyralis) (UniProt P08659); test: qHTS assay to identify small molecule inhibitors of firefly luciferase (AID 1224835); also: nearly all actives have a fitted effect of over 25% in size
Sequence of Luciferin 4-monooxygenase (Photinus pyralis) (P08659 whole entry, looked up): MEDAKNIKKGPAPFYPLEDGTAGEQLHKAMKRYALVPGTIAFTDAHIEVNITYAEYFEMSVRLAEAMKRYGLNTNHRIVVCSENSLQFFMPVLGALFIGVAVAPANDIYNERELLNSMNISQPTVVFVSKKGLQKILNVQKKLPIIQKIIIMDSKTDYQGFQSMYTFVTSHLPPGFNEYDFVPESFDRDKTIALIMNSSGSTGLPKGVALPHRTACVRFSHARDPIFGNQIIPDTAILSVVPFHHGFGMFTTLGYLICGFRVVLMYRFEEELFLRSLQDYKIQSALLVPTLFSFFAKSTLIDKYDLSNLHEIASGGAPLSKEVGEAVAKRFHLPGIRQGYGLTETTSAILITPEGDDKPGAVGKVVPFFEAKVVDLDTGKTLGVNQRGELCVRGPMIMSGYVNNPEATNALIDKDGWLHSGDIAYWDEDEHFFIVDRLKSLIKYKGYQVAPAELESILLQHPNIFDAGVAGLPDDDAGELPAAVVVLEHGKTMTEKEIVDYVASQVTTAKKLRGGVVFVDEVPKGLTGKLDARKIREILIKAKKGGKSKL
Method in brief: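 Quantitative HTS format; KM concentrations of both substrates. Purified P. pyralis FLuc activity quantified from luminescence images.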

[3] = qHTS assay to identify small molecule agonists of the constitutive androstane receptor (CAR) signaling pathway - cell viability counter screen (AID 1224836); also: nearly all actives have a fitted effect of over 45% in size
Method in brief: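 Double-stable HepG2 hepatoma cells (hCAR plus CYP2B6-2.2kb) are treated for 23 h at 37 C with test compounds in 15-point concentration series. PK11195 at 0.75 uM final is co-added. Cell viability is quantified by CellTiter-Fluor.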

[4] = qHTS assay to identify small molecule antagonists of the constitutive androstane receptor (CAR) signaling pathway - cell viability counter screen (AID 1224837); also: nearly all actives have a fitted effect of over 45% in size
Method in brief: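 Cells are seeded, rested 4 hr at 37 C/5% CO2, dosed with compound (15-point series) and 50 nM CITCO, incubated a further 23 hr, and then CellTiter-Fluor reagent is added before fluorescence is read. The line is HepG2 with stable hCAR and CYP2B6-2.2kb.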

[5] = target: Nuclear receptor subfamily 1 group I member 3 (Homo sapiens) (UniProt Q14994); test: qHTS assay to identify small molecule antagonists of the constitutive androstane receptor (CAR) signaling pathway (AID 1224838);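 also: HepG2 cells stably expressing hCAR with CYP2B6 luciferase reporter stimulated by CITCO; nearly all actives have a fitted effect of over 40% in size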
Sequence of Nuclear receptor subfamily 1 group I member 3 (Homo sapiens) (Q14994 whole entry, looked up): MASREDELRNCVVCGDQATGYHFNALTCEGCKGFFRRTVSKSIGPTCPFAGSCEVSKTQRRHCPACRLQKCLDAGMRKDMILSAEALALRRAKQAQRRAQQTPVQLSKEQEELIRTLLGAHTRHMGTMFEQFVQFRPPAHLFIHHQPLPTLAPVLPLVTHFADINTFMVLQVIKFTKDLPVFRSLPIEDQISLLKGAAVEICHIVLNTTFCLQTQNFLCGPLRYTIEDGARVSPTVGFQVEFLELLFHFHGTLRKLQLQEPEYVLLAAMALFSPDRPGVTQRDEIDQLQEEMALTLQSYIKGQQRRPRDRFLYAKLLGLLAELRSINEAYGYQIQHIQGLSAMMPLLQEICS
Method in brief: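 Luminescence from a CYP2B6-2.2kb promoter reporter in hCAR-expressing HepG2 cells reflects CAR signaling. Cells received compounds at 15 concentrations and 50 nM CITCO (final), then incubated 24 h at 37 C/5% CO2.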

[6] = target: Nuclear receptor subfamily 1 group I member 3 (Homo sapiens) (UniProt Q14994); test: qHTS assay to identify small molecule agonists of the constitutive androstane receptor (CAR) signaling pathway (AID 1224839);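 also: HepG2 cells stably carrying human CAR and a CYP2B6 luciferase reporter; nearly all actives have a fitted effect of over 15% in size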
Method in brief: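 Readout: firefly luciferase luminescence via ONE-Glo. System: HepG2 double-stable for hCAR and CYP2B6-2.2kb. Conditions: 15-point compound titration, PK11195 at 0.75 uM final, 24 h incubation.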

[7] = qHTS assay to identify small molecule antagonists of the estrogen related receptor signaling pathway with the pleiotropic PPARgamma coactivator (PGC) from Tox21 10K library - cell viability counter screen (AID 1224840; active = well fitted cell-killing curve with a large enough effect in the repeat runs, not every such curve was filed as active; also: nearly all actives have a fitted effect of over 40% in size)
Method in brief: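 Cell viability is measured by CellTiter-Fluor fluorescence in PGC/ERR cells that receive compounds after a 6-hour attachment period and are then incubated 17.5 hours at 37 C.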

[8] = qHTS assay to identify small molecule antagonists of the estrogen related receptor signaling pathway with the pleiotropic PPARgamma coactivator (PGC) from Tox21 10K library (AID 1224841; call rule not given here; also: actives are mostly falling curves and most rising ones were filed inactive; nearly all actives have a fitted effect of over 50% in size)
Method in brief: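 Cells stably carrying the PGC/ERR reporter, seeded at 2,000 per well, received pin-transferred compounds 6 h post-plating. Exposure lasted 18 h at 37 C. Signal: One-Glo luminescence.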

[9] = qHTS assay to identify small molecule agonists of the estrogen related receptor signaling pathway with the pleiotropic PPARgamma coactivator (PGC) from Tox21 10K library (AID 1224842); also: nearly all actives have a fitted effect of over 15% in size
Method in brief: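 PGC/ERR reporter cells (NTP line) were seeded 2,000 per well, rested 6 h at 37 C/5% CO2, then pin-dosed with compounds in DMSO for 18 h at 37 C; luciferase read by One-Glo luminescence after 30 min at room temperature.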

[10] = target: Thyrotropin receptor (Homo sapiens) (UniProt P16473); test: qHTS assay to identify small molecule agonists of the thyroid stimulating hormone receptor (TSHR) signaling pathway (AID 1224843; calls by dose curve; also: nearly all actives have a fitted effect of over 45% in size)
Sequence of Thyrotropin receptor (Homo sapiens) (P16473 whole entry, looked up): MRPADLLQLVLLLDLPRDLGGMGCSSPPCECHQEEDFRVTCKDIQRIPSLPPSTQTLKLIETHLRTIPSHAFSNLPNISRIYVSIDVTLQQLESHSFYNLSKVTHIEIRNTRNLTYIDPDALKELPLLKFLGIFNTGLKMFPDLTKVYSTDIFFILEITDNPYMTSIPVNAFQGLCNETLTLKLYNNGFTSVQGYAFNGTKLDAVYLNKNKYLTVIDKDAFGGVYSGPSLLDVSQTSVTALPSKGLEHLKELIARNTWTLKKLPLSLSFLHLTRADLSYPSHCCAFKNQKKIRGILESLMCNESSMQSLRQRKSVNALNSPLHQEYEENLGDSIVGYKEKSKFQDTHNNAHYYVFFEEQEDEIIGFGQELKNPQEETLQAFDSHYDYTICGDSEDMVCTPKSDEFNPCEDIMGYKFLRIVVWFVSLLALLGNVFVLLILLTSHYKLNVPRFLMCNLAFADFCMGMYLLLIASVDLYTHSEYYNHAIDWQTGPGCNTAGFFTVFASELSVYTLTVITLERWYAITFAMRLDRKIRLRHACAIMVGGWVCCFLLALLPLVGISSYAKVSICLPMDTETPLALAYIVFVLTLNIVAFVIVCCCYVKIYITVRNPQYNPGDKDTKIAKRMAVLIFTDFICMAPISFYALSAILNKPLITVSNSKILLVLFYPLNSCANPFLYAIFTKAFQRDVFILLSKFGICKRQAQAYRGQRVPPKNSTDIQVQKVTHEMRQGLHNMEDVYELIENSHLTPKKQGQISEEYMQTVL
Method in brief: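 Using 15 concentrations per compound in triplicate, cAMP production was monitored in TSHR-HEK293 cells after 30 min compound incubation at RT; HTRF reagents followed, with fluorescence intensity recorded after 1 h.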

[11] = qHTS assay to identify small molecule agonists of the hypoxia (HIF-1) signaling pathway - cell viability counter screen (AID 1224844; calls by dose curve; also: nearly all actives have a fitted effect of over 50% in size)
Method in brief: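 Viability counter screen: HRE-bla ME-180 cells plated 5 hrs before compound addition, treated 17 hrs at 37C and 5% CO2, then CellTiter-Glo added after the FRET reporter read; luminescence after 30 min.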

[12] = qHTS assay to identify small molecule agonists of H2AX (AID 1224845; active = well fitted activation curve with a large enough effect in the signal ratio in the repeat runs, not every such curve was filed as active; the % refers to the signal ratio)
Method in brief: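 Wild-type CHO-K1 cells plated overnight, then exposed 3 hr at 37C to compounds at 15 concentrations (0.76% DMSO). Lysed, then HTRF anti-pH2AX(S139)-cryptate/anti-H2AX-d2 detection after 24 hr at room temperature; emissions 665 and 620 nm.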

[13] = qHTS assay to identify small molecule agonists of the hypoxia (HIF-1) signaling pathway (AID 1224846; active = well fitted activation curve with a large enough effect in the signal ratio in the repeat runs, not every such curve was filed as active; the % refers to the signal ratio)
Method in brief: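 Agonist mode reporter screen. ME-180 cells stably expressing bla under HRE control received test compounds in DMSO for 17 hrs (37C, 5% CO2), and beta-lactamase activity was then detected with the CCF4-AM FRET substrate.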

[14] = qHTS assay to identify small molecule agonists of H2AX - cell viability counter screen (AID 1224847; calls by dose curve; also: top concentration of the series differs between compounds; nearly all actives have a fitted effect of over 30% in size)
Method in brief: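 For this counter screen, overnight-attached CHO-K1 cells received test compounds (15 concentrations, 0.76% DMSO final); 3 hr later at 37C, CellTiter-Glo reagent was added and luminescence recorded after 30 min at room temperature.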

[15] = qHTS assay to identify small molecule antagonists of the estrogen related receptor (ERR) signaling pathway from Tox21 library (AID 1224848); also: nearly all actives have a fitted effect of over 50% in size
Method in brief: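 Tox21 10K compounds in DMSO tested for ERR pathway antagonism in NTP's ERR cell line; 18 h, 37 C exposure; ONE-Glo luminescence.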

[16] = qHTS RealTime-Glo MT Cell Viability Assay in HepG2 cells - 24 hour (AID 1224867); also: nearly all actives have a fitted effect of over 50% in size
Method in brief: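 HepG2 suspension premixed with RealTime-Glo reagents is plated at 600 cells per well and left 5 h at 37 C/5% CO2. Compounds in DMSO then go in, and bioluminescence reflecting viable cell number is recorded over 40 h.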

[17] = qHTS RealTime-Glo MT Cell Viability Assay in HEK293 cells - 32 hour (AID 1224868)
Method in brief: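 Reads taken at 0, 8, 16, 24, 32 and 40 h from the same wells. HEK293 cells (600/well) carried RealTime-Glo reagents from seeding, with compound added after a 5 h settle at 37 C.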

[18] = A CellTox Green Cytotoxicity Assay to monitor cytotoxicity in HEK293 cells - 0 hour (AID 1224869); also: nearly all actives have a fitted effect of over 50% in size
Method in brief: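 Dead-cell fluorescence measured kinetically: asymmetric cyanine dye, HEK293, 600 cells/well, 5 h settle, 23 nL cpd/DMSO, 37 C, reads 0–40 h every 8 h.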

[19] = qHTS assay to identify small molecule agonists of the estrogen related receptor signaling pathway with the pleiotropic PPARgamma coactivator (PGC) (AID 1224823)
Method in brief: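 In this quantitative high-throughput screen, an 18 h, 37 C treatment of PGC/ERR cells with compounds in DMSO preceded a One-Glo luminescence read taken after 30 min at room temperature.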

[20] = qHTS assay to identify small molecule agonists of the estrogen related receptor (ERR) signaling pathway from Tox21 library (AID 1224849; calls by dose curve; also: nearly all actives have a fitted effect of over 15% in size); conditions: ERR reporter cell line, ONE-Glo luciferase, 18 h; at 92.4 µM (top of the series) unless noted
Method in brief: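 Quantitative HTS in agonist format: NTP ERR cell line, compounds transferred in DMSO after 6 h plating, 18 h incubation at 37 C, ONE-Glo luminescence endpoint.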
% is scaled to controls: 0 for no effect and ±100 for the full control effect.

CCC(C)(C#N)N=NC(C)(C#N)CC (centres undefined)
inactive: Potency [1] | Potency [2] | Potency [3] | Potency [4] | Potency [5] | Potency [6] | Potency [7] | Potency [8] | Potency [9] | Potency [10] | Potency [11] | outcome [12] | outcome [13] | Potency [14] | Potency [15] | Potency [16] | Potency [17] | outcome [18]

O=c1[nH]oc2c1CCNC2
inactive: outcome [19] | Potency [1] | Potency [3] | Potency [4] | Potency [7] | Potency [8] | Potency [9] | Potency [10] | Potency [11] | outcome [12] | Potency [14] | Potency [15] | activity change, positive = activation [20] 0.599% [at 42.5 µM] | Potency [16] | Potency [17] | outcome [18]

Cc1ccc2c(c1)C1CN(C)CCC1N2 (centres undefined)
inactive: viability change, negative = cytotoxic [1] 8.02% [at 19 µM] | activity change, negative = inhibition [2] -0.519% [at 23.6 µM] | viability change, negative = cytotoxic [3] 3.2% [at 19 µM] | activity change, negative = cytotoxicity [4] 1.97% [at 19 µM] | activity, negative = inhibition [5] 51% [at 19 µM] | activation [6] 2.22% [at 19 µM] | viability change, negative = cytotoxic [7] 2.92% [at 19 µM] | activity, negative = inhibition [8] -1.31% [at 19 µM] | activation [9] -0.364% [at 19 µM] | activation [10] 15.7% [at 19 µM] | activity change, negative = cytotoxicity [11] -1.4% [at 15.8 µM] | activation (H2AX phosphorylation) [12] -0.451% [at 31.6 µM] | activation [13] 0.38% [at 15.8 µM] | activity change, negative = cytotoxicity [14] -2.09% [at 31.6 µM] | activity, negative = inhibition [15] 10.8% [at 19 µM] | activity change, positive = activation [20] 6.1% [at 19 µM] | activity change, negative = cytotoxicity [16] -2.75% [at 15.8 µM] | activity change, negative = cytotoxic [17] 0.479% [at 15.8 µM] | cytotoxicity [18] -0.0492% [at 15.8 µM]

Cn1c(CCCC(=O)O)nc2cc(N(CCCl)CCCl)ccc21
inactive: outcome [19] | Potency [1] | Potency [2] | Potency [3] | Potency [4] | Potency [6] | Potency [7] | Potency [8] | Potency [9] | Potency [10] | Potency [11] | outcome [12] | outcome [13] | Potency [14] | Potency [15] | Potency [16] | Potency [17] | outcome [18]

O=C(Cl)OCc1ccccc1
inactive: Potency [1] | Potency [2] | Potency [3] | Potency [4] | Potency [5] | Potency [6] | Potency [7] | Potency [8] | Potency [9] | Potency [10] | Potency [11] | outcome [12] | outcome [13] | Potency [14] | Potency [15] | activity change, positive = activation [20] 6.05% | Potency [16] | Potency [17] | outcome [18]

CCN[C@H](C)Cc1cccc(C(F)(F)F)c1
inactive: Potency [1] | Potency [2] | Potency [3] | Potency [4] | Potency [5] | Potency [6] | Potency [7] | Potency [10] | Potency [11] | outcome [12] | outcome [13] | Potency [14] | Potency [16] | Potency [17] | outcome [18]

NC(=O)CS(=O)C(c1ccccc1)c1ccccc1 (centres undefined)
inactive: Potency [1] | Potency [2] | Potency [3] | Potency [4] | Potency [5] | Potency [6] | Potency [7] | Potency [8] | Potency [9] | Potency [10] | Potency [11] | outcome [12] | outcome [13] | Potency [14] | Potency [15] | activity change, positive = activation [20] 9.38% [at 42.5 µM] | Potency [16] | Potency [17] | outcome [18]
